Reference: PubChem BioAssay (NCATS)
“And” between values parts separate entries of the source, which are not always exact repeats. Equal values may be shown once. Inconclusive results are not listed. The source made the active and inactive calls. Unless noted, calls come from the whole dose curve; as a rule, active = well fitted curve in the direction sought with a large enough effect; inconclusive = small, poorly fitted or top-dose-only effect, or another doubt; inactive = no such curve, though single readings can be large; an effect the other way counts as inactive or inconclusive.

Assays:
[1] = Cell Viability - Jurkat (AID 426;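 active = dose-dependent loss of cell ATP signal giving a full or clear fitted curve, ranked by lower potency value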; note: potency is the fitted concentration of half-maximal effect); conditions: qHTS
Procedure, shortened: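 Seed 5000 Jurkat E6-1 cells/well; add compound; incubate 40 hr at 37 °C; add CellTiter-Glo; wait 20 min at room temperature; read luminescence. Fit concentration-response with Hill equation for AC50.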

[2] = Cell Viability - Hek293 (AID 427;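 active = compounds whose dose-response curve shows a full or clear partial loss of cell viability, called from curve shape rather than a numeric limit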;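 note: potency is the fitted concentration of half-maximal effect; cells exposed to compound for 40 hours at 37 °C before reading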); conditions: qHTS
Procedure, shortened: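 HEK293 cells in complete medium were exposed to compound for 40 hr at 37 °C, then cellular ATP was read by CellTiter-Glo luminescence. Data were normalized to DMSO (basal) and 100 uM tamoxifen (100% inhibition), and AC50 came from Hill fits.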

[3] = Cell Viability - HepG2 (AID 433; calls by dose curve;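 note: potency is the fitted concentration of half-maximal effect; potency for ATP loss meaning cytotoxicity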); conditions: qHTS
Procedure, shortened: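 Cytotoxicity is scored as loss of intracellular ATP in HepG2 cells exposed to compounds for 40 h. Concentration-response curves, normalized to DMSO and 100 uM tamoxifen, give AC50 values.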

[4] = biological target: Mitogen-activated protein kinase 10 (Mus musculus) (UniProt Q61831); assay: JNK3 AlphaScreen Assay (AID 530; active = well fitted curve in either direction with a large enough effect, not every such curve was filed as active;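 note: kinase came from lysate of stimulated human HepG2 cells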; note: potency is the fitted concentration of half-maximal effect); conditions: JNK3 lysate, c-Jun phosphorylation; series mostly up to 57.1 µM
Procedure, shortened: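 Room-temperature AlphaScreen kinase assay; pre-activated HepG2 lysate as JNK3 source, biotin-GST-cJun(1-79) substrate, 10 uM ATP, compound 15 min preincubation.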

[5] = Cell Viability - NIH 3T3 (AID 541); conditions: NIH 3T3 cell viability, qHTS; activity change, negative = cytotoxicity: at 92.2 µM (top of the series); note: nearly all actives have a fitted effect of over 25% in size; note: potency is the fitted concentration of half-maximal effect;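 for activity change, negative = cytotoxicity: plate controls were DMSO alone for no effect and tamoxifen positive control for full effect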
Procedure, shortened: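 AC50 values reflect concentration-dependent loss of intracellular ATP in NIH 3T3 cells after 40 hr treatment in complete culture medium, quantified by luciferase-based luminescence.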

[6] = Cell Viability - H-4-II-E (AID 543); conditions: H-4-II-E rat hepatoma viability; series mostly up to 92.2 µM; note: nearly all actives have a fitted effect of over 35% in size; note: potency is the fitted concentration of half-maximal effect
Procedure, shortened: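 Here, cytotoxicity is measured in the rat hepatoma line H-4-II-E as loss of intracellular ATP after 40 hr compound treatment, detected by luciferase luminescence.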

[7] = Cellular Toxicity (caspase-3) Jurkat (AID 655); conditions: Jurkat caspase-3 activation, luminescence; caspase-3 activation: at 92.2 µM (top of the series), DMSO = 0%, tamoxifen = 100%;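 note: cells exposed to compound for 16 h at 37 °C before reading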; note: potency is the fitted concentration of half-maximal effect
Procedure, shortened: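 Caspase 3/7 activation is scored as increased luminescence in Jurkat cells cultured with compound for 16 hours in complete medium. AC50 values come from Hill fits of qHTS concentration-response data normalized to DMSO and 100 uM tamoxifen controls.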

[8] = Cellular Toxicity (caspase-3) SHSY5Y (AID 657); conditions: SH-SY5Y caspase-3 activation; series mostly up to 91.7 µM;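 note: cells exposed to compound for 16 hours at 37 °C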; note: potency is the fitted concentration of half-maximal effect
Procedure, shortened: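 Cells plated and incubated 5 h at 37 °C, dosed over a concentration range, incubated 16 h, then given Caspase-Glo 3/7 reagent for 1 h at room temperature before luminescence reading. Staurosporine (10 uM) defined full stimulation.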

[9] = Cellular Toxicity (caspase-3) BJ (AID 658); conditions: BJ fibroblasts, luminescence; Potency: caspase-3 activation; series mostly up to 91.7 µM; note: potency is the fitted concentration of half-maximal effect
Procedure, shortened: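 Readout: Caspase-Glo 3/7 luminescence increase in BJ cells after 16 hr treatment at 37 °C. Staurosporine and tamoxifen served as positive controls; AC50 values came from Hill modelling of data normalized to DMSO and 10 uM staurosporine.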

[10] = Cellular Toxicity (caspase-3) MRC-5 (AID 659); conditions: MRC-5 cells, luminescence, normalized: DMSO 0%, 10 µM staurosporine 100%; series mostly up to 91.7 µM;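 note: cells exposed to compound for 16 h at 37 °C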
Procedure, shortened: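 Concentration-dependent caspase 3/7 activation is measured in human normal lung fibroblasts (MRC-5) following 16-hour treatment. AC50 values come from standard Hill-equation modeling of luminescence normalized to DMSO and 10 uM staurosporine.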

[11] = Cellular Toxicity (caspase-3) SK-N-SH (AID 661); conditions: SK-N-SH caspase-3 activation, qHTS; caspase-3 activation: at 91.7 µM (top of the series), DMSO as zero, staurosporine as full
Procedure, shortened: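 Caspase 3/7 activation is measured as a luminescence increase from aminoluciferin released by substrate cleavage in SK-N-SH cells after 16 hr compound treatment; values are AC50 from concentration-response curves.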

[12] = Cellular Toxicity (caspase-3) H-4-II-E (AID 663); conditions: H-4-II-E rat hepatoma; Potency: caspase-3 activation; caspase-3 activation: at 92.2 µM (top of the series), scaled: DMSO 0%, 100 µM tamoxifen 100%;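 note: cells exposed to compound for 16 hr before readout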
Procedure, shortened: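 Apoptosis induction is scored as increased luminescence from caspase 3/7 substrate cleavage in rat hepatoma H-4-II-E cells exposed to compound for 16 hr. Activity is scaled between DMSO and 100 uM tamoxifen.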

[13] = Cell Viability - LYMP1-002 - Assay at 16 hr (AID 948); conditions: LYMP1-002 lymphoblastoid cell viability; series mostly up to 92.2 µM; note: potency is the fitted concentration of half-maximal effect;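 for activity change, negative = cytotoxicity: 0% = DMSO alone and full effect = 92 µM tetraoctylammonium bromide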
Procedure, shortened: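 Acute cytotoxicity is scored as a concentration-dependent fall in intracellular ATP in a human lymphoblastoid line (LYMP1-002) after 16 hr compound exposure at 37 C, measured by luciferase luminescence.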

[14] = MultiTox-Fluor Cytotoxicity Assay - LYMP1-002 - Live Cells (AID 955); conditions: LYMP1-002 lymphoblastoid live-cell protease fluorescence viability; series mostly up to 46.1 µM; note: potency is the fitted concentration of half-maximal effect
Procedure, shortened: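 Cytotoxicity in the human lymphoblastoid line LYMP1-002 is measured as loss of live-cell protease activity after 16 h treatment in complete culture medium. AC50 is derived from Hill-equation fits of qHTS concentration-response data.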

[15] = MultiTox-Fluor Cytotoxicity Assay - LYMP1-003 - Live Cells (AID 962); conditions: LYMP1-003 lymphoblastoid cells, MultiTox-Fluor live-cell protease fluorescence; series mostly up to 92.2 µM;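 note: cells exposed to compound for 16 hours at 37 °C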; note: potency is the fitted concentration of half-maximal effect
Procedure, shortened: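 Cells plated at 2500 per well and incubated 5 hr; compounds added and incubated 16 hr at 37 C; MultiTox-Fluor reagent added for 60 min at room temperature; fluorescence of liberated AFC measured at 405/510 nm.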

[16] = Cell Viability - LYMP2-009 (AID 968); conditions: LYMP2-009 lymphoblastoid cell viability; series mostly up to 92.2 µM;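 note: cells exposed to compound for 24 h at 37 °C; nearly all actives have a fitted effect of over 55% in size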; note: potency is the fitted concentration of half-maximal effect
[17] = Cell Viability - LYMP2-021 (AID 974); conditions: LYMP2-021 lymphoblastoid cells viability; series mostly up to 92.2 µM;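 note: compound exposure lasts 24 hours at 37 °C; nearly all actives have a fitted effect of over 55% in size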; note: potency is the fitted concentration of half-maximal effect; for activity change, negative = cytotoxicity: % is set by controls: 0 for no effect and ±100 for the full control effect
Procedure, shortened: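 Concentration-response cytotoxicity in a human lymphoblastoid line: 24 hr treatment at 37 C in complete culture medium, tetraoctylammonium bromide as positive control, luminescent ATP quantitation as viability measure.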

[18] = Cell Viability - LYMP2-007 (AID 979); conditions: LYMP2-007 lymphoblastoid cell viability; series mostly up to 92.2 µM;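 note: cells exposed to compound for 24 h before reading; nearly all actives have a fitted effect of over 60% in size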; note: potency is the fitted concentration of half-maximal effect;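 for activity change, negative = cytotoxicity: 0% = DMSO only and the negative end = 92 µM tetraoctylammonium bromide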
Procedure, shortened: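 Acute toxicity is scored as a concentration-dependent fall in intracellular ATP in human lymphoblastoid cells treated 24 hr at 37 C, measured by luciferase luminescence; Hill-equation modelling yields AC50.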

[19] = Cell Viability - LYMP1-002 - Assay at 24 hr (AID 993); conditions: LYMP1-002 lymphoblastoid cells viability; series mostly up to 92.2 µM; note: potency is the fitted concentration of half-maximal effect; for activity change, negative = cytotoxicity: % is set by controls: 0 for no effect and ±100 for the full control effect
Procedure, shortened: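 qHTS, LYMP1-002 lymphoblastoid, 24 h cpd, 37 C, CellTiter-Glo ATP luminescence; AC50 via Hill eq.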

[20] = qHTS assay for small molecule agonists of the antioxidant response element (ARE) signaling pathway measured by Nrf2-dependant transcriptional activity - cell viability counter screen (AID 720653; active = well fitted curve in the direction sought with a large enough effect in the repeat runs; an effect the other way counts as inactive or inconclusive; note: potency is the fitted concentration of half-maximal effect; for max response: % is set by controls: 0 for no effect and ±100 for the full control effect); conditions: ARE-bla HepG2 viability, CellTiter-Glo ATP luminescence, 16 h; max response: hits give low values
Procedure, shortened: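 Cytotoxicity counter screen: intracellular ATP quantified by CellTiter-Glo luminescence in the same ARE-bla HepG2 plates, after 16 h compound exposure and a 2 h beta-lactamase substrate step.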

Cc1cccc(O)c1C
inactive: Potency [1] > 92 µM | Potency [2] > 92 µM | Potency [3] > 92 µM | Potency [4] | Potency [5] | Potency [6] | Potency [7] | Potency [8] | Potency [9] | outcome [10] | caspase-3 activation [11] -0.783% | caspase-3 activation [12] 0.768% | Potency [13] | Potency [14] | Potency [15] | Potency [16] | Potency [17] | Potency [18] | Potency [19] | max response [20] -1.51%

O=C(OCC(COC(=O)c1ccccc1)(COC(=O)c1ccccc1)COC(=O)c1ccccc1)c1ccccc1
inactive: Potency [1] > 92 µM | Potency [2] > 92 µM | Potency [3] > 92 µM | Potency [4] | Potency [5] | Potency [6] | Potency [7] | Potency [8] | Potency [9] | outcome [10] | caspase-3 activation [11] -0.121% | caspase-3 activation [12] -0.12% | Potency [13] | Potency [14] | Potency [15] | Potency [16] | Potency [17] | Potency [18] | Potency [19] | max response [20] 3.26%

C=CC(=O)OCC(CO)(COC(=O)C=C)COC(=O)C=C
inactive: Potency [3] > 92 µM | Potency [4]
active: Potency [1] 1.6 µM | Potency [2] 8.68 µM | Potency [5] 2 µM | Potency [6] 2.51 µM | caspase-3 activation [7] -6.15% | Potency [8] 2.51 µM | caspase-3 activation [11] -3.53%

CCCC[C@@H]1C[C@H]1C(NC(=O)c1ccco1)c1ccccc1 (some centres not stated)
inactive: Potency [4]

COC(=O)[C@H]1C[C@@H]1[C@H](NC(=O)OCc1ccccc1)c1ccccc1
inactive: Potency [4]

CCCC[C@@H]1C[C@H]1C(NC(=O)c1cccs1)c1ccccc1C(F)(F)F (some centres not stated)
inactive: Potency [4]

CC[C@H]1C(=O)OC[C@@H]1Cc1cncn1C
inactive: Potency [4]

COC(=O)c1ccc(C(NC(=O)c2ccccc2)[C@]2(C)C[C@H]2C2CCCCC2)cc1 (some centres not stated)
inactive: Potency [4]

CN1[C@H]2CC(OC(=O)[C@H](CO)c3ccccc3)C[C@H]1[C@H]1O[C@H]12 (some centres not stated)
inactive: Potency [1] > 92 µM | Potency [2] > 92 µM | Potency [3] > 92 µM | Potency [5] | Potency [6] | Potency [7] | Potency [8] | Potency [9] | outcome [10] | caspase-3 activation [11] -1.73% and -0.623% | caspase-3 activation [12] 0.771% and -1.21% | Potency [13] | Potency [14] | Potency [15] | Potency [16] | Potency [17] | Potency [18] | Potency [19] | max response [20] 0.433% and 4.93%

CCCCCCCC[N+](CCCCCCCC)(CCCCCCCC)CCCCCCCC
active: Potency [1] 7.74 µM | Potency [2] 7.17 µM | Potency [3] 4.92 µM | Potency [5] 3.16 µM | Potency [6] 12.6 µM | Potency [7] 12.6 µM | Potency [9] 12.6 µM | Potency [13] 6.31 µM | Potency [14] 3.98 µM | Potency [15] 12.6 µM | Potency [16] 3.98 µM | Potency [17] 7.94 µM | Potency [18] 2.51 µM | Potency [19] 3.16 µM | Potency [20] 28.2 µM
inactive: Potency [4]

O=C(/C=C/c1ccc(O)c(O)c1)OC1C[C@](O)(C(=O)O)C[C@@H](O)[C@H]1O (some centres not stated)
inactive: Potency [1] > 92 µM | Potency [2] > 92 µM | Potency [3] > 92 µM | Potency [4] | Potency [5] | Potency [6] | Potency [7] | Potency [8] | Potency [9] | outcome [10] | caspase-3 activation [11] 0.0888% and -0.0196% | caspase-3 activation [12] 0.575% and -0.278% | Potency [13] | Potency [14] | Potency [15] | Potency [16] | Potency [17] | Potency [18] | Potency [19] | max response [20] -1.61% and -3.17%

Cc1ccc(S(=O)(=O)Oc2ccc(N=Nc3ccc(-c4ccc(N=Nc5c(O)ccc6cc(S(=O)(=O)O)cc(S(=O)(=O)O)c56)c(C)c4)cc3C)cc2)cc1
inactive: Potency [7] | Potency [8] | Potency [9] | outcome [10] | caspase-3 activation [11] -0.915% | caspase-3 activation [12] -0.204% | Potency [14]
active: Potency [4] 0.2 µM
